Source: PubChem
Pf growth 48h: Primary qHTS for delayed death inhibitors of the malarial parasite plastid, 48 hour incubation; Potency, µM (doses to about 28.7 µM), for inactives: at the top dose activity change, negative = inhibition, usual class: inhibitors; 5.9% of 310,000 active; AID 504832, 2011; P. falciparum luciferase growth in erythrocytes, 48 h; note: potency is the fitted concentration of half-maximal effect; % is set by controls: 0 for no effect and ±100 for the full control effect
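Firefly luciferase activity from engineered P. falciparum reports growth; inhibitors lower the luminescent signal. Cultures contained 2% hematocrit erythrocytes at 0.1% final parasitemia.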
SARS PLpro yeast: qHTS of Yeast-based Assay for SARS-CoV PLP; S. cerevisiae expressing SARS-CoV PLpro, growth rescue; Potency, µM (series often up to 32.9 µM), for inactives: top-dose activity, positive = growth rescue, hits mostly activators; 0.19% of 330,000 active; AID 485353, 2010; calls by dose curve; note: potency is the fitted concentration of half-maximal effect; 0% is about no effect; nearly all actives have a fitted effect of over 55% in size
CHX counter: Cycloheximide Counterscreen for Small Molecule Inhibitors of Shiga Toxin; cell reporter, cycloheximide protein synthesis inhibition counterscreen; max response, %; 12% of 300,000 active; AID 2314, 2010; in the data active = max response mostly above about 13%, no sharp cut-off; inactive = mostly below about 14%; note: read at 38.3 µM for the half of the compounds with a filed dose; 0% is about no effect
NS1 inh: qHTS Assay for Inhibitors of Influenza NS1 Protein Function; Potency, µM (titrated, usually from 46.1 µM), without a hit: top-dose activity, positive = more growth; 0.4% of 270,000 active; AID 2326, 2010; calls by dose curve; note: potency is the fitted concentration of half-maximal effect; actives are rising curves; nearly all actives have a fitted effect of over 50% in size
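S. cerevisiae expressing influenza A NS1, grown in glucose, washed, then diluted 1:100 into pH 6.0 -URA galactose medium with 23 nl compound. Growth recovery read as OD600; NS1-free strain serves as control.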
Shiga toxin inh: A qHTS for Small Molecule Inhibitors of Shiga Toxin; Vero cells, Shiga toxin protein synthesis inhibition reporter; inhibition, % at 38.7 µM; 9.2% of 290,000 active; in the data active = inhibition mostly above about 28%, no sharp cut-off; inactive = mostly below about 43%; note: 0% is about no effect
Pf growth 96h: Primary qHTS for delayed death inhibitors of the malarial parasite plastid, 96 hour incubation. AID 504834, 2011. 6.9% of 320,000 active. P. falciparum luciferase reporter growth, 96 h. Potency, µM (top dose mostly 28.7 µM), for the others: at the highest dose activity change, negative = inhibition, hits mostly inhibitors; note: potency is the fitted concentration of half-maximal effect; % is set by controls: 0 for no effect and ±100 for the full control effect
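P. falciparum expressing integrated firefly luciferase grown in erythrocytes (2% hematocrit, 0.05% parasitemia final) with compounds for 96 hours at 37 C, 5% CO2. Growth inhibition read as loss of luminescence after adding luciferase detection reagent.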
Starred values were filed as active, the others as inactive; [ ] = another dose, or the depositor's remark. Sampled rows, rich in hits. Any-hit rate of the full collection: about 21%. Unless noted, calls come from the whole dose curve; as a rule, active = well fitted inhibition curve with a large enough effect; inconclusive = small, poorly fitted or top-dose-only effect, or another doubt; inactive = no such curve, though single readings can be large or run the other way.

For COCCN(C(=O)CCc1nnc(CCc2c[nH]c3ccccc23)o1)C(C)C the results were Pf growth 48h inconclusive, SARS PLpro yeast 0.2%, CHX counter -1.3, NS1 inh 1.2%, Shiga toxin inh -4.5 and Pf growth 96h 5.2%.
For O=C(c1ccco1)N1CCN(Cc2cc(=O)oc3cc(O)ccc23)CC1 the results were Pf growth 48h 5.4%, SARS PLpro yeast 0.3% and Pf growth 96h inconclusive.
Screening CC(C)[C@H]1COC(NC2=N[C@@H](C(C)C)CO2)=N1 returned Pf growth 48h -7.9%, SARS PLpro yeast 10.3%, CHX counter -1.6, NS1 inh 6.9%, Shiga toxin inh -1.3 and Pf growth 96h -2.8%.
For O=C(Nc1cc(Cl)cc2c1[nH]c1cnccc12)c1cccnc1 the results were CHX counter -8.4 and Shiga toxin inh -6.2.
O=C(c1cc([N+](=O)[O-])ccc1N1CCCCC1)N1CCCC1 was read as Pf growth 48h 31.1%, SARS PLpro yeast 1.7%, CHX counter 0.8, NS1 inh 5.2%, Shiga toxin inh -11.2 and Pf growth 96h 7.38µM*.
Cc1ccccc1CN1C(=O)c2ccccc2S(=O)c2ccc(C(=O)NCCCN3CCOCC3)cc21 (stereo not drawn) was read as Pf growth 48h inconclusive, SARS PLpro yeast 23.0%, CHX counter -2.0, NS1 inh 6.0%, Shiga toxin inh -10.8 and Pf growth 96h 1.47µM*.
`N#C/C(C(=O)N1CCOCC1)=C1\Nc2ccccc2S1` gave Pf growth 48h 62.9%, SARS PLpro yeast -8.5%, CHX counter 34.6*, NS1 inh -38.9%, Shiga toxin inh 64.1* and Pf growth 96h -22.7%.
For O=C(C1=C[C@@H](c2csc3ccccc23)C[C@@H](OCc2ccc(CO)cc2)O1)N1CCOCC1 the results were Pf growth 48h inconclusive, SARS PLpro yeast -0.8%, CHX counter 10.8*, NS1 inh 4.8%, Shiga toxin inh -6.5 and Pf growth 96h inconclusive.
Cc1cccc(C(=O)NNC(=O)c2ccccc2O)c1 was read as Pf growth 48h 63.8%, SARS PLpro yeast -2.9%, CHX counter 38.8*, NS1 inh -17.4%, Shiga toxin inh 37.5* and Pf growth 96h 0.0%.
Screening CCN(CC)CCCNC(=O)c1cn(CC)c2cc(N3CCN(C(=O)c4ccco4)CC3)c(F)cc2c1=O returned Pf growth 48h 7.38µM*, SARS PLpro yeast -0.7%, CHX counter 1.6, NS1 inh -7.9%, Shiga toxin inh 12.6 and Pf growth 96h inconclusive.
COC(=O)[C@]1(Cc2ccccc2)N[C@H](CN(C)C(=O)C2CCCCC2)[C@@H]2C(=O)N(C)C(=O)[C@@H]21 was read as SARS PLpro yeast -3.4%.
For COC(=O)CSc1nnc(-c2c[nH]c3ccccc23)o1 the results were Pf growth 48h 10.8%, SARS PLpro yeast -11.4%, CHX counter -2.1, NS1 inh -12.3% and Pf growth 96h inconclusive.
Cc1ccc(C2CC(c3ccccc3)=NN2c2ccccc2)o1 (stereo not drawn) was read as Pf growth 48h inconclusive, SARS PLpro yeast -17.7%, CHX counter 21.3*, NS1 inh -26.6%, Shiga toxin inh 63.8* and Pf growth 96h inconclusive.
For Cc1c(C=O)c2ccccc2n1Cc1ccc(F)cc1 the results were Pf growth 48h inconclusive, SARS PLpro yeast -0.5%, CHX counter -2.5, NS1 inh -8.9%, Shiga toxin inh -2.0 and Pf growth 96h 20.5%.
Cc1ccc(-c2nnn(CC(=O)N(c3ccccc3F)C(C(=O)NCC3CCCO3)c3c[nH]c4ccccc34)n2)cc1 (stereo not drawn) was read as Pf growth 48h 11.7µM*, SARS PLpro yeast 4.3%, CHX counter 1.3, NS1 inh 24.5%, Shiga toxin inh -5.4 and Pf growth 96h 11.7µM*.
`CCCCOc1cccc(C(=O)NC(=S)Nc2cccc(NC(=O)c3ccccc3Cl)c2)c1` gave Pf growth 48h -11.3%, SARS PLpro yeast 11.9%, CHX counter 10.1, NS1 inh 9.8%, Shiga toxin inh -7.2 and Pf growth 96h 16.4%.
Cc1cc(C)nc(NC2=NCCN2C(=S)Nc2c(C)cccc2C)n1 was read as Pf growth 48h -22.1%, SARS PLpro yeast 0.8%, CHX counter -1.6, NS1 inh 3.3%, Shiga toxin inh -3.6 and Pf growth 96h inconclusive.
CN(CC(=O)Nc1cccc(F)c1)C(=O)c1ccc(N2CCCCC2)c([N+](=O)[O-])c1 was read as Pf growth 48h 2.9%, SARS PLpro yeast -18.0% and Pf growth 96h 10.8%.
Cc1ccc(NC(=O)CN(C)C(C)C(=O)Nc2ccc(S(=O)(=O)N3CCCC3)cc2)cc1 (stereo not drawn) was read as Pf growth 48h 11.7µM*, SARS PLpro yeast 0.3% and Pf growth 96h 11.7µM*.
Cc1nonc1NC(=O)OCCN1CCOC1=O was read as Pf growth 48h inconclusive, SARS PLpro yeast 2.2%, CHX counter -5.8, NS1 inh 3.8%, Shiga toxin inh 3.5 and Pf growth 96h 6.57µM*.
Screening COc1cc(C)c(NC(=O)C2CCN(S(=O)(=O)c3cccs3)CC2)cc1OC returned Pf growth 48h -10.3%, SARS PLpro yeast 1.8% and Pf growth 96h 7.2%.
CCNC(=O)CSc1nnc(-c2cc(-c3ccc(Cl)cc3)nc3ccccc23)o1 was read as Pf growth 48h -16.6%, SARS PLpro yeast -17.9%, CHX counter -7.3, NS1 inh 0.6%, Shiga toxin inh -7.7 and Pf growth 96h inconclusive.
For COc1cc(CC(=O)O)c(C(C)=O)cc1OC the results were Pf growth 48h 7.1%, SARS PLpro yeast 1.4%, CHX counter -2.3, NS1 inh 9.9%, Shiga toxin inh -11.3 and Pf growth 96h 3.7µM*.
For O=C(CSc1nnc(-c2cccnc2)o1)Oc1ccccc1 the results were Pf growth 48h 5.3%, SARS PLpro yeast -2.7%, CHX counter -3.2, NS1 inh -86.5%, Shiga toxin inh -1.4 and Pf growth 96h 4.4%.
Screening CC(C)N1CCC(N2CCN(Cc3ccc(Oc4ncccn4)cc3)CC2CCO)CC1 (stereo not drawn) returned Pf growth 48h 3.0%, SARS PLpro yeast 1.5%, CHX counter 10.0, NS1 inh 6.6%, Shiga toxin inh 6.2 and Pf growth 96h 4.5%.
Screening COC(=O)c1ccccc1NC(=O)c1ccc2nccnc2c1 returned Pf growth 48h -28.4%, SARS PLpro yeast -1.4%, CHX counter 6.4, Shiga toxin inh -2.3 and Pf growth 96h inconclusive.
`Cc1ccc(S(=O)(=O)NC2CCCCCCC2)cc1` gave Pf growth 48h 46.3%, SARS PLpro yeast -10.1%, CHX counter -4.8, NS1 inh -33.7%, Shiga toxin inh -4.8 and Pf growth 96h 8.28µM*.
Cc1nn(Cc2cccc(F)c2)c(C)c1NC(=O)c1ccc(COc2ccccc2Cl)cc1 was read as Pf growth 48h 13.1µM*, SARS PLpro yeast 1.2%, CHX counter 18.3, NS1 inh -2.4% and Shiga toxin inh 6.3.
